Results as given in PubChem BioAssay.

target: Calmodulin-1 (Homo sapiens) (UniProt P0DP23); experiment: calcium-bound CALM1 binders on microarrays, profiling panel, artefact control for SMM control-protein annotation, biochemical, small-molecule microarray, Cy5-labelled CALM1, plus calcium (AID 1112); settings: Cy5-CALM1 binding fluorescence, higher = more signal;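 also: score merges spot fluorescence with signal to noise from triplicate slides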

| Compound | composite z-score |
| --- | --- |
| CCN1C(=O)[C@H]2[C@H]3[C@H](O)[C@H](O)CC(=NOC[C@@H](C)[C@H](OCc4ccccc4)C(C)C)[C@@H]3CC[C@H]2C1=O | 0.484 |
| CCOC(=O)NN=C1C[C@@H](O)[C@@H](O)[C@@H]2[C@@H]3C(=O)N(C4CCCCC4)C(=O)[C@@H]3CC[C@@H]12 | -0.401 |
| CCc1cc2c(nc1CC)CCN(CCC(C)=NOC[C@@H](O)[C@H]1O[C@@H]3OC(C)(C)O[C@@H]3[C@H]1O)C2 | 0.0363 |
| CC(C)NC(=O)[C@@H]1c2ccccc2C(=O)N(CC23CC4CC(CC(C4)C2)C3)[C@H]1c1ccc(CO)cc1 | -0.291 |
| CN1C(=O)C2C=CC(C(O)C(c3ccccc3)c3ccccc3)N(NC(=O)OC(C)(C)C)C2C1=O (stereo not given) | 1.09 |
| CC(C)(C)OC(=O)CC[C@]1(C(N)=O)COC(c2ccc(OCCCO)cc2)=N1 | 1.42 |
| C/C=C\[C@@H](NCc1ccccc1Br)[C@@H](O)Cc1ccccc1 | 0.0924 |
| CCOC(=O)C1=CC[C@H]2C(=O)N(CC)C(=O)[C@@H]12 | -0.485 |
| COC(=O)C1(C)C=C2C(=C(c3ccccc3)C(=O)C2C)CN1 (stereo not given) | -0.0125 |
| CO[C@@H]1COC(=O)CC=C[C@@H](C)[C@@H]2C=C[C@H](O)[C@@H](COC(=O)CCC[C@H]1C)O2 | -1.7 |
| CCOC(=O)[C@H](Cc1ccccc1)NC(=O)CCC1CC(OC(=O)NCc2ccc3c(c2)OCO3)CC2(CCCC(COC(=O)NCC(c3ccccc3)c3ccccc3)O2)O1 (stereo not given in full) | -0.0205 |
| CN1C(=O)C2C(C1=O)C1C=C(CCCO)C2C(c2ccc(CN3CCCC3)cc2)N1C (stereo not given) | -0.0923 |
| [N-]=[N+]=NCc1ccccc1[C@@H]1OC(c2ccc(OCCCO)cc2)=N[C@]1(Cc1ccccc1)C(=O)N1CCOCC1 | 1.05 |
| CO[C@@H]1COC(=O)CCC[C@@H](C)[C@H](OC)COC(=O)CCC[C@H]1C | -0.966 |
| C=COC[C@H]1CN2[C@@H](CC[C@@H](C)[C@@H]2c2ccc(Br)cc2)C(=O)O1 | -0.092 |
| CC(C)=CCCC(C)=CCON=C1[C@H]2CCn3c(=O)n(Cc4cc5c(cc4Cl)OCO5)c(=O)n3[C@H]2[C@H](O)[C@@H]2O[C@H]12 | -0.591 |
| C=CCOC(=O)[C@H]1[C@@H]2C(=O)O[C@@H](c3ccccc3)[C@@H](c3ccccc3)N2[C@@H](c2ccc(OCCOC(=O)[C@H]3C[C@H]4C(=O)N5CCC[C@H]5C(=O)N4[C@H]3c3cccc(OCCO)c3)cc2)[C@]12C(=O)Nc1ccc(I)cc12 | 0.977 |
| COc1ccc(-c2ccc3c(n2)CCCN3CC(O)CN2CCCc3nc(C)c(C)cc32)cc1 (stereo not given) | -0.636 |

| Compound | composite z-score |
| --- | --- |
| COC(=O)[C@@]1(Cc2ccccc2)[C@H]2c3cc(C(=O)N4CCCC4)n(Cc4ccccn4)c3C[C@H]2CN1C(=O)c1ccccc1 | 0.053 |
| CC(C)NC(=O)[C@@]1(C)c2ccccc2C(=O)N(Cc2cc(F)cc(C(F)(F)F)c2)[C@H]1c1ccc(CO)cc1 | 0.418 |
| CO[C@H]1COC(=O)[C@H](C)COC(=O)CC=C[C@@H](C)[C@H](OC)COC(=O)CC=C[C@@H]1C | -1.28 |
| CC(=O)OC[C@H]1O[C@H](CCON=C(C)CCC(=O)OC[C@H]2O[C@H](C#Cc3ccccc3)C=C[C@@H]2Oc2ccc(C)cc2)C=C[C@@H]1OC(C)=O | -0.5 |
| CN(C)C(=O)[C@@]1(Cc2ccccc2)N=C(c2ccc(OCCCO)cc2)O[C@H]1c1ccccc1CN=[N+]=[N-] | 1.26 |
| C=CCC(OC(C)=O)[C@@H]1[C@@H](N(Cc2cc3ccccc3o2)C(=O)Cc2ccc(F)cc2)c2cc(OCCCO)ccc2N1C(=O)Cc1ccc(OC)cc1 (stereo not given in full) | -0.435 |
| COc1ccc(O[C@H]2C=C[C@@H](c3ccccc3)O[C@@H]2COC(=O)CCC(C)=NO[C@H](C)c2cn([C@@H]3COC[C@H]3O)nn2)cc1 | -0.686 |
| O=C(NN=C1C[C@@H](O)[C@@H](O)[C@@H]2[C@@H]3C(=O)N(c4cccc(Oc5ccccc5)c4)C(=O)[C@@H]3CC[C@H]12)OCc1ccccc1 | -0.312 |
| C=CCOC(=O)[C@H]1[C@@H]2C(=O)O[C@@H](c3ccccc3)[C@@H](c3ccccc3)N2[C@@H](c2ccc(OCCOC(=O)[C@H]3C[C@H]4C(=O)N[C@@H](Cc5ccccc5)C(=O)N4[C@H]3c3ccc(O)cc3)cc2)[C@]12C(=O)Nc1ccccc12 | 0.0731 |
| COCCCNC(=O)[C@@]1(Sc2ccc(C)cc2)CC(=O)N(Cc2ccccc2)[C@@H]1c1ccc(CO)cc1I | 0.214 |
| CCCCCN1CC=CC23O[C@@H]4C=CCOC(=O)[C@@H]4[C@H]2C(=O)N(C(CO)C(C)C)[C@@H]3C1=O (stereo not given in full) | -1.07 |
| CO[C@@H]1COC(=O)CC=C[C@@H](C)[C@@H]2C=C[C@@H](O)[C@@H](COC(=O)CC=C[C@H]1C)O2 | -2.11 |
| CO[C@@H]1COC(=O)[C@H](C)NC(=O)[C@@H](C)COC(=O)CCC[C@H]1C | -0.704 |
| COC(=O)[C@@]1(Cc2ccc(OC)cc2)[C@H]2c3cc(C(=O)N4CCCC4)n(Cc4cc(F)c(F)c(F)c4)c3C[C@H]2CN1C(=O)c1ccccc1 | 1.59 |
| CC(C)=NOCc1cccc(-c2cc(-c3ccccc3)no2)c1 | -0.823 |
| CC(C)=NOCc1ccc(-c2cc(-c3ccccc3)no2)cc1 | -0.498 |
| Cn1cccc1C(O)C1C=CC2C(=O)NC(=O)C2N1Nc1ccccn1 (stereo not given) | -0.472 |
